# Measurements reported in PubChem BioAssay AID1345085 (National Center for Advancing Translational Sciences (NCATS), 2018).
# Records with an inconclusive call do not appear. Values without a mark were called inactive. Active and inactive are the calls of the source. Calls follow the shape of the dose curve; as a rule, active = well fitted cell-killing curve with a large enough effect; inconclusive = small, poorly fitted or top-dose-only effect, or effect the other way; inactive = no such curve, though single readings can be large or run the other way.
# Tested on: C33A
# Assay: Confirmatory qHTS for gynecologic anti-cancer compounds from libraries of approved drugs and bioactive compounds; also: nearly all actives have a fitted effect of over 55% in size
# Settings: gynecologic cancer cell panel viability, ATPlite luminescence, 48 h; series mostly up to 57.6 µM; activity change, negative = viability loss: at the top concentration
# Procedure, shortened: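 Seeding 1,000 cells per well preceded overnight (16 h) attachment, after which 48 h drug treatment across 57.5 uM–0.977 nM (11 points) was applied. Remaining cellular ATP, detected by ATPlite luminescence, defined IC50.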
# % is scaled to controls: 0 for no effect and ±100 for the full control effect; potency is read from the fitted curve at half-maximal effect.
Compound,Potency,"activity change, negative = viability loss"
CCCC(Nc1nc(-c2ccc(NC(=O)NCC)c(OC)c2)ncc1C)c1cccnc1 (centres undefined),153 nM (active),
Oc1cn2c(n1)Nc1ccc(Cl)c(Cl)c1C2,,-2.44% [at 19.5 µM]
CN(NC(=O)CC(=O)NN(C)C(=S)c1ccccc1)C(=S)c1ccccc1,27.3 nM (active),
Cc1cc(Nc2nc(N[C@@H](C)c3ccc(F)cc3)c(C#N)cc2F)n[nH]1,,-15%
NS(=O)(=O)OC[C@@H]1C[C@@H](n2ccc3c(N[C@H]4CCc5ccccc54)ncnc32)C[C@@H]1O,4850 nM (active),
Nc1ccn([C@@H]2O[C@H](CO)[C@@H](O)C2(F)F)c(=O)n1,17.2 nM (active),
C=CC(=O)Nc1cc2c(Nc3ccc(F)c(Cl)c3)ncnc2cc1OCCCN1CCOCC1,24300 nM (active),
COc1cc(Nc2ncc3c(n2)-c2ccc(Cl)cc2C(c2c(F)cccc2OC)=NC3)ccc1C(=O)O,,-3.21%
COc1cc(-c2nn(C3CCC(N4CCN(C(C)=O)CC4)CC3)c3ncnc(N)c23)ccc1NC(=O)c1cc2ccccc2n1C (centres undefined),,-12.7%
NC(=O)Nc1cc(-c2cccc(F)c2)sc1C(=O)NC1CCCNC1 (centres undefined),485 nM (active),
CO[C@@]12[C@H](COC(N)=O)C3=C(C(=O)C(C)=C(N)C3=O)N1C[C@@H]1N[C@@H]12,,-5.23%
COc1ccc(CCC(=O)c2c(O)cc(O[C@@H]3O[C@H](CO)[C@@H](O)[C@H](O)[C@H]3O[C@@H]3O[C@@H](C)[C@H](O)[C@@H](O)[C@H]3O)cc2O)cc1O,,11.6%
O=C1NC(=O)C(c2cnc3ccccn23)=C1c1cn2c3c(cccc13)CN(C(=O)N1CCOCC1)CC2,,-0.13%
O=c1c2ccccc2nc2n1CCc1c-2[nH]c2ccccc12,,17.7%
Cc1ccn(-c2ccc(-c3ncco3)cc2)c(=O)c1-c1ccc2nc(N)ncc2c1,,-9.79%
CN(Cc1cnc2nc(N)nc(N)c2n1)c1ccc(C(=O)N[C@@H](CCC(=O)O)C(=O)O)cc1,,14.3%
OCCNC1CCCc2c1[nH]c1ccc(-c3ccccc3)cc21 (centres undefined),17200 nM (active),
CC(C)c1nn(-c2c(Cl)cccc2Cl)c2nc(Cc3ccc(OCCO)cc3)[nH]c(=O)c12,96.8 nM (active),
CCOc1cc2ncc(C#N)c(Nc3ccc(F)c(Cl)c3)c2cc1NC(=O)/C=C/CN(C)C,8630 nM (active),
